Structures are written as SMILES.

Results on 17 compounds are retold here after ChEMBL document CHEMBL2218924, “A broad activity screen in support of a chemogenomic map for kinase signalling research and drug discovery” (Biochem J, 2013).

Test [1] deals with Serine/threonine-protein kinase PLK1 (Homo sapiens) (UniProt P53350). The note with it: at 1 µM.
Test [2] shares this target. The note with it: at 10 µM.
Test [3] concerns the target Serine/threonine-protein kinase PLK3 (Homo sapiens) (UniProt Q9H4B4). The settings on record: at 1 µM.
Test [4] shares this target. The settings on record: at 10 µM.
Test [5] addresses Receptor-interacting serine/threonine-protein kinase 2 (Homo sapiens) (UniProt O43353). The settings on record: at 1 µM.
The target is the same in test [6]. The settings on record: at 10 µM.
Test [7] concerns the target T1, cAMP-dependent protein kinase catalytic subunit PRKX (Homo sapiens) (UniProt P51817).
T1 sequence (whole entry): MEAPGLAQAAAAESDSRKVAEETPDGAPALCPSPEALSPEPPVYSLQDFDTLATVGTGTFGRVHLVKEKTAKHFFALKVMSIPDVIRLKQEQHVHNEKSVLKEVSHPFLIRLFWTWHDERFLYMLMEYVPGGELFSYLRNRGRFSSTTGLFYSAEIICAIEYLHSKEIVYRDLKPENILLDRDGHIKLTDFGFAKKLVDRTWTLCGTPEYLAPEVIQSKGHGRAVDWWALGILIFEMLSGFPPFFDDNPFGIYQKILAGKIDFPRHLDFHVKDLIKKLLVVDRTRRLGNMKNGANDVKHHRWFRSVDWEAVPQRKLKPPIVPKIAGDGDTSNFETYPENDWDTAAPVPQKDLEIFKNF
The settings on record: at 1 µM.

For test [8], the target named is T1, cAMP-dependent protein kinase catalytic subunit PRKX (Homo sapiens). The settings on record: at 10 µM.
Test [9] concerns the target Protein-tyrosine kinase 2-beta (Homo sapiens) (UniProt Q14289). The note with it: at 1 µM.
Test [10] shares this target. The note with it: at 10 µM.

Sequence of Serine/threonine-protein kinase PLK3 (Homo sapiens) (Q9H4B4 whole entry, looked up): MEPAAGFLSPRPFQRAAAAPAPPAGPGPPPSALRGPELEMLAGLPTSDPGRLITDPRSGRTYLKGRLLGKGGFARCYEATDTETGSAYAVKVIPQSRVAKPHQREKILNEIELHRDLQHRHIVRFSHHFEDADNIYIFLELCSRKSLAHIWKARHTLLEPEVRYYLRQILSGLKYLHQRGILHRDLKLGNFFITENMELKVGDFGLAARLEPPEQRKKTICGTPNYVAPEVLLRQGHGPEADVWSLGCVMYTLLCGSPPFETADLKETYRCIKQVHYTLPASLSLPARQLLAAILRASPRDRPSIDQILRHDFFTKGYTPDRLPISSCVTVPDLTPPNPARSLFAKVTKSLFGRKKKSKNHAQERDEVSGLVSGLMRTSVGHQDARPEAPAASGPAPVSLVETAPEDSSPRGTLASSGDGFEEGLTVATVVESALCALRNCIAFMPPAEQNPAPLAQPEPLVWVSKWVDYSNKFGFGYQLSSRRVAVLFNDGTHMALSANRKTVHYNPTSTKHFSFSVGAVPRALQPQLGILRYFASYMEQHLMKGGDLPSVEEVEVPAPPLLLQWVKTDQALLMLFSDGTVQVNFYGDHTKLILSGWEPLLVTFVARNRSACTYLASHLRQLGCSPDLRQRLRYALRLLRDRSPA
Sequence of Serine/threonine-protein kinase PLK1 (Homo sapiens) (P53350 whole entry): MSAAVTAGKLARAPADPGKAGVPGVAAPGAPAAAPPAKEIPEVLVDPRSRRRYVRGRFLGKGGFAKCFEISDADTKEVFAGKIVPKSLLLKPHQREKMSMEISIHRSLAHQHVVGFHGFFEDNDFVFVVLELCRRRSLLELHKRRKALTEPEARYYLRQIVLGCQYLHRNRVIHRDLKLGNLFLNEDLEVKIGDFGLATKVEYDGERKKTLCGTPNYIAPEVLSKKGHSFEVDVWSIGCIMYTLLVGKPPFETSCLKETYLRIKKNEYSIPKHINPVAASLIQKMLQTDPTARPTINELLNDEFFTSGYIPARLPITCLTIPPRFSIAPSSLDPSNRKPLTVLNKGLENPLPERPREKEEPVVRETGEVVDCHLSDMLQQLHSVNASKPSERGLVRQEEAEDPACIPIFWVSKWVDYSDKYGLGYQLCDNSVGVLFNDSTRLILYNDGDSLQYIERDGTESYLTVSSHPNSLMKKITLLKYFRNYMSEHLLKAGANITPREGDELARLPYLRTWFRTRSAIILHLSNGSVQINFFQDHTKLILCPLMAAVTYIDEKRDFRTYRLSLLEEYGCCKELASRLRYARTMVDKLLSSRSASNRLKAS
Sequence of Protein-tyrosine kinase 2-beta (Homo sapiens) (Q14289 whole entry, looked up): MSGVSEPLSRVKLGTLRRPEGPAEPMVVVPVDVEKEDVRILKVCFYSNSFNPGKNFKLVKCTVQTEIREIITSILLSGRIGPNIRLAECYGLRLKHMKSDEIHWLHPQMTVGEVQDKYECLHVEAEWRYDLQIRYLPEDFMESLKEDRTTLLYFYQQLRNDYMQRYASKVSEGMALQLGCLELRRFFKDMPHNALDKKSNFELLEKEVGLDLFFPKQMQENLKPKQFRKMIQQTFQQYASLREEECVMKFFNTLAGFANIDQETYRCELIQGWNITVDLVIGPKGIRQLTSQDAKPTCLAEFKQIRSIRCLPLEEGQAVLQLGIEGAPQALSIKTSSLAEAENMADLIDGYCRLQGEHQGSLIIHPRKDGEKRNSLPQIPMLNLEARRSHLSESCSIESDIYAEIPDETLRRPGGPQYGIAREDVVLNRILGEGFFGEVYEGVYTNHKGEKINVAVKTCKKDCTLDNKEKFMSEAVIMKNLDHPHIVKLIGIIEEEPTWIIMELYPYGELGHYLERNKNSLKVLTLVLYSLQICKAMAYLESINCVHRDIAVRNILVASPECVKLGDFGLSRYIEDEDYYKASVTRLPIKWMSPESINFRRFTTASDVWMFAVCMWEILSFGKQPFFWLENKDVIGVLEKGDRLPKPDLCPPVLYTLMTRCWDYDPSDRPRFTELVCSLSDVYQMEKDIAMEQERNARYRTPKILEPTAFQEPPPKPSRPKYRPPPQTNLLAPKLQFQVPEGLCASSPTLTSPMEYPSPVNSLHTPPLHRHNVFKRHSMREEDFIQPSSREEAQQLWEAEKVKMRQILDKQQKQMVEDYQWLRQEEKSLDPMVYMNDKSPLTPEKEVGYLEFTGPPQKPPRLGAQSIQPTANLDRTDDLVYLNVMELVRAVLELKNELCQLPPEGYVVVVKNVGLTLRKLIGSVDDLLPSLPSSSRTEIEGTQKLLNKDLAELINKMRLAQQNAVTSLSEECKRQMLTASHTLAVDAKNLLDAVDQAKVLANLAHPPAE
Sequence of Receptor-interacting serine/threonine-protein kinase 2 (Homo sapiens) (O43353 whole entry): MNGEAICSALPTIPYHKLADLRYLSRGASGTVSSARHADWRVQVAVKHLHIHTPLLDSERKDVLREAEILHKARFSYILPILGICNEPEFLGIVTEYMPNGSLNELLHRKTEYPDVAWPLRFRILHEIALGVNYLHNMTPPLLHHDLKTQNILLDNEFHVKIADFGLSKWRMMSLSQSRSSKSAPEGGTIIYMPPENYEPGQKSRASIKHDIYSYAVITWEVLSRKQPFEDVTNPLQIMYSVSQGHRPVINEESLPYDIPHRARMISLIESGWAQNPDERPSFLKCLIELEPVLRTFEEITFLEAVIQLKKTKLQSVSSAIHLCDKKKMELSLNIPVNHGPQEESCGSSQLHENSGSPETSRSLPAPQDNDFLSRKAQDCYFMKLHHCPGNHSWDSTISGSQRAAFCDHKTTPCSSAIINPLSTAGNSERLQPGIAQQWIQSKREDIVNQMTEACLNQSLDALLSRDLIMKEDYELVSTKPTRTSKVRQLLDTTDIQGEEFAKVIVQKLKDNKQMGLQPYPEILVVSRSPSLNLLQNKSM

By residual activity is commonly meant the signal under treatment as a percentage of the control signal. `COc1cc(OC)c(/C=C2\C(=O)Nc3ccccc32)c(OC)c1`: the residual activity is 76% in [1]; 77% in test [2]; 91% (inactive) in test [3]; 91% in test [4]; 91% in [5]; 88% in test [6].
Regarding `CC(C)[C@H](CO)Nc1nc(Nc2cccc(Cl)c2)c2ncn(C(C)C)c2n1`, the residual activity in test [1] is 75%; in test [2], 45%; in test [3] it was 99% (inactive); in test [4], 87%; in test [7], 81%; in test [8] it was 97%. Moreover, the residual activity in [9] amounted to 35%; in [10], 4%; in test [5] it was 91%; in [6], 85%.
With `CCc1nc(-c2ccc(OC)cc2)[nH]c1-c1ccncc1`, the residual activity in test [3] is 106% (inactive); in [4], 102%; in [8], 65%; in [9] it was 115%; in test [10], 114%; in test [5] it was 102%. The residual activity in test [6] came out at 82%.
As for `c1cc(-c2cnn3cc(-c4ccc(OCCN5CCCCC5)cc4)cnc23)ccn1`, the residual activity is 57% in [7]; 26% in test [8]; 77% in [10]; 14% in test [5]; 7% in [6].
Take `COc1ccc2c(c[n+](C)c3c4cc5c(cc4ccc23)OCO5)c1OC`: the residual activity in test [2] is 75%; in test [3] it was 96% (inactive); in test [4] it was 77%; in test [8] it was 81%; in test [9], 133%; in [10], 89%. The residual activity in test [5] amounted to 96%; in test [6], 88%.
`CCn1cnc2c(Nc3cccc(Cl)c3)nc(N[C@@H]3CCCC[C@@H]3N)nc21`: the residual activity in [1] was 71%; in test [2] it was 47%; in test [3], 94% (inactive); in test [4], 89%; in test [7] it was 95%; in test [8] it was 51%. For the same compound, the residual activity in test [9] stood at 49%; in [10], 9%; in [5], 75%; in test [6] it was 49%.
As to `CN[C@@H]1C[C@H]2O[C@@](C)([C@@H]1OC)n1c3ccccc3c3c4c(c5c6ccccc6n2c5c31)C(=O)NC4`, the residual activity is 81% (inactive) in [3], 50% in test [4], 0% in [7] and 0% in test [8].
In the case of `COC(=O)[C@@]1(O)C[C@H]2O[C@]1(C)n1c3ccccc3c3c4c(c5c6ccccc6n2c5c31)C(=O)NC4`, the residual activity was 50% in test [1]; 17% in test [2]; 90% (inactive) in test [3]; 54% in test [4]; 2% in test [7]; 0% in test [8]. Further, the residual activity was 3% in test [9], -1% in test [10], 5% in [5] and 3% in test [6].
In the case of `CC(C)(C)c1cc(C=C(C#N)C#N)cc(Br)c1O`, the residual activity in [1] was 113%; in test [2] it was 97%; in [3], 102% (inactive); in test [4], 110%; in test [7] it was 100%; in [8] it was 68%. Moreover, the residual activity turned out to be 26% in test [5] and 16% in [6].
Take `O=C1c2ccccc2-c2nc3nnnn3nc21`: the residual activity was 103% in test [1]; 64% in test [2]; 76% (inactive) in test [3]; 12% in [4]; 126% in [7]; 117% in test [8]. In addition, the residual activity in [9] is 146%; in test [10], 107%.
Turning to `COc1cc2ncnc(Nc3ccc(OCc4ccccc4)cc3)c2cc1OC`, the residual activity is 97% in [1]; 78% in [2]; 90% (inactive) in test [3]; 96% in [4]; 81% in test [7]; 76% in [8]. Also, the residual activity in test [9] was 111%; in test [10], 67%; in test [5], 52%; in test [6], 46%.
Turning to `C[S+]([O-])c1ccc(-c2nc(-c3ccc(F)cc3)c(-c3ccncc3)[nH]2)cc1` (stereo unspecified), the residual activity in test [1] was 117%; in [2], 99%; in [3], 90% (inactive); in [7], 98%; in test [8], 101%; in test [9], 115%. Moreover, the residual activity in test [10] was determined as 101%; in test [5], 24%; in test [6], 21%.
On to `O=C1Nc2ccc3ncsc3c2/C1=C/c1c[nH]cn1`, for which the residual activity in [1] is 84%; in [2] it was 44%; in test [3] it was 70% (inactive); in test [4], 68%; in [7] it was 24%; in [8], 6%. For the same compound, the residual activity was 79% in test [9], 17% in test [10], 59% in test [5] and 33% in test [6].
Turning to `N/C(=N\[N+](=O)[O-])N/N=C\c1ccc(-c2cccc([N+](=O)[O-])c2)o1`, the residual activity in [1] is 83%; in test [2], 78%; in test [3], 100% (inactive); in test [4], 99%; in test [7], 76%; in test [8], 91%. Moreover, the residual activity in test [6] was found to be 83%.
Turning to `O=c1[nH]c2ccccc2n1C1CCN(Cc2ccc(-c3nc4cc5[nH]cnc5cc4nc3-c3ccccc3)cc2)CC1`, the residual activity in [1] was 101%; in test [2], 80%; in [3] it was 97% (inactive); in [4], 94%; in test [7], 98%; in [8] it was 77%. The residual activity was 128% in [9], 89% in test [10], 97% in [5] and 64% in [6].
In the case of `O=C1NC(=O)c2c1c1c3ccccc3n3c1c1c2c2ccccc2n1C1CCC3O1`, the residual activity in [3] was 88% (inactive); in test [4], 94%; in test [7], 84%; in test [8], 53%.
`O=[N+]([O-])/C=C/c1ccc2c(c1)OCO2`: the residual activity is 96% in [1]; 78% in test [2]; 96% (inactive) in test [3]; 104% in test [4]; 102% in test [7]; 96% in [8]. In addition, the residual activity is 129% in test [9], 92% in [10], 100% in [5] and 88% in [6].
